Experimental data: PubChem BioAssay
Results filed as inconclusive are left out. The source made the active and inactive calls.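 Rule for the calls, unless noted: active = viability at or below 10% of carrier control in both of two separate runs; inconclusive = viability at or below 10% in only one of the two runs; inactive = the rest.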

Columns and labels:
[1] = reducers of endogenous Her2 protein level, primary screen, SKBR3 breast tumor cells, AlphaScreen, ATP viability (AID 461;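 active = Her2 level under about 52% in both replicate screens, with viability over 70% of control, limit read from the data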;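 for Her2 level: lower value means less Her2 protein in the cells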;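 for viability: percent of carrier control wells set as 100% viability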); details: 18-24 h, measured here: SKBR3 viability, ATP luminescence, at 10 µM
[2] = biological target: Receptor tyrosine-protein kinase erbB-2 (Homo sapiens) (UniProt P04626); test: as above; details: 18-24 h, at 10 µM, stronger effect = lower value
Chain of Receptor tyrosine-protein kinase erbB-2 (Homo sapiens) (P04626 whole entry, looked up): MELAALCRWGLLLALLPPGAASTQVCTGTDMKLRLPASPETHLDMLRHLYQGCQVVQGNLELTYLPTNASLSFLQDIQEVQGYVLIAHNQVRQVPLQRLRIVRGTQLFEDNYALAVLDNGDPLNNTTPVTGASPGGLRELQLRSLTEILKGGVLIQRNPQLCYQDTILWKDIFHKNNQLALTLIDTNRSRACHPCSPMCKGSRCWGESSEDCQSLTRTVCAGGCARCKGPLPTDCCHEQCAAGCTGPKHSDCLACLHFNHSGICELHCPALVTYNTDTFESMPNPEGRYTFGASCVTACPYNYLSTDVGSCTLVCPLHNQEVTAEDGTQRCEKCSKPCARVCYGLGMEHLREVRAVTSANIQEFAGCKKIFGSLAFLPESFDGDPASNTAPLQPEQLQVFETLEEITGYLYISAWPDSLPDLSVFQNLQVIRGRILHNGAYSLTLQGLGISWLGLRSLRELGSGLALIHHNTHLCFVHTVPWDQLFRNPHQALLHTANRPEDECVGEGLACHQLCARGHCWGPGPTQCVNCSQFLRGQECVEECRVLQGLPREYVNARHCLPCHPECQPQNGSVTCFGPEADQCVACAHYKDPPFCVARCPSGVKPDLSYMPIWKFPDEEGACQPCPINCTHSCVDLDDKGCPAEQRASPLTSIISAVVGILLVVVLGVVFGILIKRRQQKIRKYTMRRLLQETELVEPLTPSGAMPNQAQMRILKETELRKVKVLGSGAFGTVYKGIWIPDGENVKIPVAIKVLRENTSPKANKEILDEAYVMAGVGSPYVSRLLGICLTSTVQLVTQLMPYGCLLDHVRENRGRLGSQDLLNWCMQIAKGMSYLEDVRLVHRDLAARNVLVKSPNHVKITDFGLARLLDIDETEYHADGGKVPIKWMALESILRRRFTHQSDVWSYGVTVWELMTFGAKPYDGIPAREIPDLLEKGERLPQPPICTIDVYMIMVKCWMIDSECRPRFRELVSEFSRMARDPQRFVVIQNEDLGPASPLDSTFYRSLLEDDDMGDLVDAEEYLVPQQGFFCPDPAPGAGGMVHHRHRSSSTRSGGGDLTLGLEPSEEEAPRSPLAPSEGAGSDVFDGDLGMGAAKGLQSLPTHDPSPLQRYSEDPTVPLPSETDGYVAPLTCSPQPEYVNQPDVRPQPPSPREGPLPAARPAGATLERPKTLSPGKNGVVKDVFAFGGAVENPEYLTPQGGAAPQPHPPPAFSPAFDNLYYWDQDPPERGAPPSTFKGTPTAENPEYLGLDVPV

[3] = SK-BR-3 cell growth inhibitors, pilot screen, 24 h, human (AID 572); details: SK-BR-3 viability, CellTiter-Glo luminescence, at 10 µM, stronger effect = lower value;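 note: compound exposure lasted between 18 and 24 h rather than exactly 24 h; 100% = carrier-treated control wells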
[4] = HUVEC growth inhibition – cell-based, human, primary screen (AID 575;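 active = viability at or below 30% in both replicate assays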;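 note: 100% = median of untreated cell wells with 0.1% DMSO on each plate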); details: HUVEC proliferation, CellTiter-Glo luminescence, 72 h; at 10 µM; stronger effect = lower value
[5] = growth inhibitors of H69AR lung tumor, primary screen, human, duplicate replicates (AID 580;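 active = viability at or under a set limit in both replicates, limit being median viability minus 3 SD, cut at about 48% in these data, passing the limit was not always enough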;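 note: 100% = mean luminescence of untreated wells and 0% = no signal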); details: H69AR lung tumor cells viability, ATP luminescence, 72 h; at 10 µM; stronger effect = lower value
[6] = reversal of MRP1-mediated doxorubicin resistance, pilot screen, H69AR cells, doxorubicin co-treatment (AID 601;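 active = viability loss from added drug above about 55%, and viability with drug at most 40%, in both replicates, limit read from the data, passing the limit was not always enough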); details: CellTiter-Glo, 72 h, at 10 µM; for differential viability (reversal): stronger effect = higher value
[7] = 384-well plate pilot, post-Golgi transport modulator project, inhibition of yeast transport mutant growth (AID 636; in the data active = inhibition above about 31%); details: absorbance 615 nm, about 18 h, stronger effect = higher value
[8] = growth suppression of yeast trafficking mutant, preliminary HTS, modulators of trafficking downstream of Golgi apparatus project, 1536-format plate, OD 615 nm (AID 637; in the data active = inhibition above about 30%); details: yeast transport mutant growth, absorbance 615 nm, 18 h; stronger effect = higher value
[9] = OD615 S. cerevisiae growth inhibition, permissive medium, pilot counter-assay, permissive growth control for S. cerevisiae lifespan shortening project (AID 705;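 active = growth inhibition above 25% in both replicates, a cutoff set 3 SD above the mean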); details: OD615, 24 h, at 10 µM, stronger effect = higher value
[10] = Restrictive medium S. cerevisiae growth inhibition, OD615, pilot screen of yeast lifespan reduction project, restrictive growth control (AID 706;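 active = growth inhibition above a set limit, 3 SD over mean compound inhibition, in both replicates, cut at about 43% in these data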;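 note: modified DeaD lifespan yeast strain shifted to restrictive glucose medium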); details: OD615, 48 h, at 10 µM, stronger effect = higher value
[11] = viability gain of MRP-1-high H69AR cells under doxorubicin, pilot screen, MRP-1 activator project, CellTiter-Glo, duplicate (AID 807;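 active = viability increase at or above a cutoff of the median across tested compounds plus 3 SD, cut at about 8.5% in these data, passing the limit was not always enough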;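 note: compound pretreatment 18-22 h then 72 h combined with doxorubicin; 0% = doxorubicin alone and 100% = vehicle without doxorubicin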); details: H69AR viability with doxorubicin, CellTiter-Glo luminescence; at 10 µM; stronger effect = higher value
[12] = growth suppression of beta-catenin knockout HCT116, pilot screen, human colon tumor cells (AID 823;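 active = cell viability at or below a set limit in both duplicate runs, the limit being the all-compound median minus 4 SD, cut at about 23% in these data, passing the limit was not always enough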;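 note: 0% = wells killed by 20 µM Hyamine and 100% = untreated DMSO cell wells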); details: CellTiter-Glo, 60 h, at 10 µM, stronger effect = lower value
[13] = growth suppression of PTEN-deleted HCT116, pilot screen, cell-based, HCT116 clonal line, CellTiter-Glo (AID 824;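 active = viability at or below 27.92% in each of two runs, the all-compound median minus 4 SD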;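 note: 0% = 20 µM Hyamine control and 100% = vehicle cell control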); details: 60 h, at 10 µM, stronger effect = lower value
[14] = inhibitors of the yeast RAM network, pilot screen, dse1pr::URA3 reporter, 5-FOA selection (AID 869;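 active = inhibition over a set limit, the all-compound mean plus 3 SD, in both replicate runs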;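 note: 0% = DMSO wells with no growth and 100% = 10 µM 1-NA-PP1 with full growth; RAM network block rescues cells from 5-FOA so hits raise OD615 growth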); details: S. cerevisiae dse1pr::URA3 5-FOA growth, OD615, 2 d; at 10 µM; stronger effect = higher value; strain carries analog-sensitive mutant Cbk1 kinase
[15] = RAM signaling pathway blockade in yeast – S. cerevisiae, Pdr1DBD-CYC8 efflux-inhibited sensitized strain, primary screen (AID 1298;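 active = RAM network inhibition above 8.4% in each of two replicates, 3 SD over the compound average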;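 note: 0% = DMSO untreated cells without growth and 100% = 10 µM 1-NA-PP1 full growth; higher means more yeast growth rescued from 5-FOA killing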); details: S. cerevisiae cbk1-as DSE1-URA3 strain, 5-FOA growth OD615, 2 d; at 50 µM; stronger effect = higher value
[16] = H69AR cells + 2 uM doxorubicin, measured here: viability with 2 uM doxorubicin, stronger effect = lower value
[17] = H69AR cells, compound alone cytotoxicity

Compound	viability [1]	Her2 level [2]	viability [3]	viability [4]	viability [5]	differential viability (reversal) ([6]; H69AR cells + 2 uM doxorubicin)	viability [6, 16]	viability [6, 17]	inhibition [7]	inhibition [8]	growth inhibition [9]	growth inhibition [10]	viability increase [11]	viability [12]	viability [13]	inhibition [14]	RAM network inhibition [15]
COc1ccc(OCCSc2nc3ccccc3n2CC(=O)O)cc1	92.5%	108% (inactive)	92.5% (inactive)	85.4% (inactive)	97.8% (inactive)	2.5% (inactive)	95.3%	97.8%	-3.21% (inactive)	-2% (inactive)	-2.19% (inactive)	-5.21% (inactive)	-0.98% (inactive)	99.6% (inactive)	94.8% (inactive)	0.61% (inactive)	4.44% (inactive)
CC(OC(=O)C1CC=CCC1C(N)=O)C(Cl)=C(Cl)Cl (stereo unspecified)	88%	105% (inactive)	88% (inactive)	80.8% (inactive)	93.7% (inactive)	7.14% (inactive)	86.5%	93.7%	6.1% (inactive)	1.31% (inactive)	-2.97% (inactive)	-1.67% (inactive)	0.52% (inactive)	103% (inactive)	105% (inactive)	0.055% (inactive)	2.45% (inactive)
CC1(C)C(c2ccccc2)=NC(c2ccccc2)N1O (stereo unspecified)	86.5%	82% (inactive)	86.5% (inactive)	98% (inactive)	91.4% (inactive)	8.36% (inactive)	83%	91.4%	-0.78% (inactive)	-9% (inactive)	-0.065% (inactive)	-4.8% (inactive)	-1.73% (inactive)	95.6% (inactive)	96.5% (inactive)	0.165% (inactive)	3.18% (inactive)
CCCCN(C(=O)c1ccc(Cl)cc1)C1CC2CCC(C1)N2C (stereo unspecified)	87.5%	120% (inactive)	87.5% (inactive)	78.2% (inactive)	85.1% (inactive)	3.96% (inactive)	81.2%	85.1%	-5.6% (inactive)	-4% (inactive)	-9.97% (inactive)	1.71% (inactive)	-2.41% (inactive)	85.3% (inactive)	89.3% (inactive)	1.62% (inactive)	-0.05% (inactive)
COc1ccccc1C(=O)OCn1nnc2ccccc2c1=O	96.5%	98% (inactive)	96.5% (inactive)	78.8% (inactive)	99.5% (inactive)	-15.4% (inactive)	115%	99.5%	-4.27% (inactive)	1.17% (inactive)	-11.2% (inactive)	-10.4% (inactive)	-0.53% (inactive)	95% (inactive)	91.2% (inactive)	0.655% (inactive)	0.92% (inactive)
C=C(C)c1cccc(C(C)(C)NC(=O)NCC2CCCO2)c1 (stereo unspecified)	94%	98% (inactive)	94% (inactive)	79.9% (inactive)	93.7% (inactive)	7.16% (inactive)	86.5%	93.7%	0.77% (inactive)	-8.5% (inactive)	-6.62% (inactive)	-9.92% (inactive)	-0.54% (inactive)	94.7% (inactive)	96.2% (inactive)	1.77% (inactive)	1.07% (inactive)
CCN(CC)C(=O)COC(=O)c1ccc(O)cc1	90.5%	102% (inactive)	90.5% (inactive)	103% (inactive)	91.2% (inactive)	-5.45% (inactive)	96.7%	91.2%	1.73% (inactive)	-5.97% (inactive)	-6.88% (inactive)	-17.4% (inactive)	0.25% (inactive)	95.6% (inactive)	101% (inactive)	1.32% (inactive)	-0.27% (inactive)
O=C(CS(=O)(=O)Cc1ccccc1)Nc1nc2ccccc2s1	104%	85% (inactive)	104% (inactive)	89.2% (inactive)	92.1% (inactive)	-3.83% (inactive)	95.9%	92.1%	-0.13% (inactive)	0.32% (inactive)	-13.1% (inactive)	-17.7% (inactive)	-0.52% (inactive)	101% (inactive)	97.1% (inactive)	4.3% (inactive)	7.64% (inactive)
C(=N\c1c(-c2ccccc2)nc2n1CCS2)/c1ccccc1	102%	104% (inactive)	102% (inactive)	85.9% (inactive)	100% (inactive)	10.5% (inactive)	89.5%	100%	-1.69% (inactive)	-6% (inactive)	1.59% (inactive)	40.4% (inactive)	-4.2% (inactive)	84.8% (inactive)	90.2% (inactive)	0.675% (inactive)	6.86% (inactive)
COc1ccccc1NC(=O)N(C1CCCC1)C1CCN(C(C)=O)CC1	77.5%	89.5% (inactive)	77.5% (inactive)	112% (inactive)	88.3% (inactive)	0.61% (inactive)	87.6%	88.3%	0.77% (inactive)	-8.83% (inactive)	-2.26% (inactive)	-27.4% (inactive)	-2.01% (inactive)	92.4% (inactive)	94.7% (inactive)	0.72% (inactive)	5% (inactive)
CCc1c(C)c2c(C)nn(-c3ccccc3)c2[nH]c1=O	83%	81.5% (inactive)	83% (inactive)	68.9% (inactive)	90.1% (inactive)	5.91% (inactive)	84.2%	90.1%	-0.65% (inactive)	-1.31% (inactive)	-3.86% (inactive)	4.15% (inactive)	-2.75% (inactive)	85.1% (inactive)	79% (inactive)	1.53% (inactive)	0.31% (inactive)
COc1ccccc1S(=O)(=O)Cc1ccc(C(=O)N2CCN(c3ccc(C)cc3)C(C)C2)o1 (stereo unspecified)	82.5%	64.5% (inactive)	82.5% (inactive)	52.4% (inactive)	7.92% (active)	-48.4% (inactive)	56.3%	7.92%	-1.07% (inactive)	1.64% (inactive)	4.27% (inactive)	-15.2% (inactive)	-6.26% (inactive)	43.2% (inactive)	36.8% (inactive)	0.41% (inactive)	5.28% (inactive)
CCOC(=O)N1CCC(c2cc(=O)n3[nH]cc(C(=O)OC)c3n2)CC1	94.5%	101% (inactive)	94.5% (inactive)	92.1% (inactive)	92.2% (inactive)	9.5% (inactive)	82.7%	92.2%	-4% (inactive)	0.83% (inactive)	2.45% (inactive)	9.29% (inactive)	-0.6% (inactive)	88.8% (inactive)	101% (inactive)	0.045% (inactive)	0.56% (inactive)
O=S(=O)(c1ccc(F)cc1)N1CCC(N2CCCC2)CC1	104%	96% (inactive)	104% (inactive)	89% (inactive)	91.2% (inactive)	10.3% (inactive)	80.9%	91.2%	-4.4% (inactive)	3.67% (inactive)	-0.015% (inactive)	-5.88% (inactive)	-2.89% (inactive)	96.2% (inactive)	95.9% (inactive)	1.23% (inactive)	0.93% (inactive)
O=C(Nc1cccc(Cl)c1)N1CCN(Cc2ccccc2)CC1	98.5%	99% (inactive)	98.5% (inactive)	103% (inactive)	84.2% (inactive)	5.49% (inactive)	78.7%	84.2%	-6% (inactive)	-0.49% (inactive)	-4.47% (inactive)	-8.27% (inactive)	-1.11% (inactive)	92.1% (inactive)	86.4% (inactive)	1.24% (inactive)	3.81% (inactive)
N#Cc1c2n(c(=O)[nH]c1=O)CCCCC2	112%	92% (inactive)	112% (inactive)	96.2% (inactive)	103% (inactive)	3.5% (inactive)	99.7%	103%	-2.6% (inactive)	-7.46% (inactive)	-9.79% (inactive)	1.1% (inactive)	1.19% (inactive)	99.5% (inactive)		-0.04% (inactive)	6.34% (inactive)
O=C(OCC(=O)c1ccc[nH]1)c1ccc(S(=O)(=O)N2CCCCC2)cc1	94%	98% (inactive)	94% (inactive)	90.9% (inactive)	97.8% (inactive)	16.8% (inactive)	81%	97.8%	-3.64% (inactive)	-6.17% (inactive)	-15.2% (inactive)	-4.03% (inactive)	-0.59% (inactive)	99.8% (inactive)		3.25% (inactive)	3.17% (inactive)
COc1ccc(C(=O)NCc2nnc(SC)n2C2CCCCC2)cc1	104%	91% (inactive)	104% (inactive)	81.2% (inactive)	92% (inactive)	9.5% (inactive)	82.5%	92%	-3.33% (inactive)	-3.44% (inactive)	-4.53% (inactive)	3.39% (inactive)	-1.51% (inactive)	99.8% (inactive)	96.4% (inactive)	1.08% (inactive)	2.76% (inactive)
C(/CCc1ccccc1)=N\n1cnnc1	105%	94.5% (inactive)	105% (inactive)	117% (inactive)	99% (inactive)	9.93% (inactive)	89.1%	99%	-5.07% (inactive)	8.03% (inactive)	-14.7% (inactive)	1.89% (inactive)	-1.24% (inactive)	102% (inactive)		0.44% (inactive)	5.92% (inactive)
Cc1ccc(S(=O)(=O)N2CCOCC2)cc1C(=O)Nc1nc(-c2cccnc2)cs1	106%	91% (inactive)	106% (inactive)	88.8% (inactive)	103% (inactive)	9% (inactive)	94.3%	103%	0% (inactive)	-3.33% (inactive)	-14.2% (inactive)	-6.87% (inactive)	-1.69% (inactive)	96.8% (inactive)		1.93% (inactive)	3.11% (inactive)
